# Test results published in publication PMC4336329 (PLoS ONE, 2015).
# Out of some 310,000 compounds screened, about 2,200 (0.71%) showed an effect of 50% or more. The effect is printed as a negative number. The sample as a whole holds a higher share of strong results than the screen did.
# Target: human ether-à-go-go-related gene (hERG) potassium channel (human, UniProt Q12809)
# Assay: primary screen, population patch clamp on CHO cells stably expressing hERG; higher = less effect of the substance
# Sequence of human ether-à-go-go-related gene (hERG) potassium channel (Q12809 whole entry, looked up): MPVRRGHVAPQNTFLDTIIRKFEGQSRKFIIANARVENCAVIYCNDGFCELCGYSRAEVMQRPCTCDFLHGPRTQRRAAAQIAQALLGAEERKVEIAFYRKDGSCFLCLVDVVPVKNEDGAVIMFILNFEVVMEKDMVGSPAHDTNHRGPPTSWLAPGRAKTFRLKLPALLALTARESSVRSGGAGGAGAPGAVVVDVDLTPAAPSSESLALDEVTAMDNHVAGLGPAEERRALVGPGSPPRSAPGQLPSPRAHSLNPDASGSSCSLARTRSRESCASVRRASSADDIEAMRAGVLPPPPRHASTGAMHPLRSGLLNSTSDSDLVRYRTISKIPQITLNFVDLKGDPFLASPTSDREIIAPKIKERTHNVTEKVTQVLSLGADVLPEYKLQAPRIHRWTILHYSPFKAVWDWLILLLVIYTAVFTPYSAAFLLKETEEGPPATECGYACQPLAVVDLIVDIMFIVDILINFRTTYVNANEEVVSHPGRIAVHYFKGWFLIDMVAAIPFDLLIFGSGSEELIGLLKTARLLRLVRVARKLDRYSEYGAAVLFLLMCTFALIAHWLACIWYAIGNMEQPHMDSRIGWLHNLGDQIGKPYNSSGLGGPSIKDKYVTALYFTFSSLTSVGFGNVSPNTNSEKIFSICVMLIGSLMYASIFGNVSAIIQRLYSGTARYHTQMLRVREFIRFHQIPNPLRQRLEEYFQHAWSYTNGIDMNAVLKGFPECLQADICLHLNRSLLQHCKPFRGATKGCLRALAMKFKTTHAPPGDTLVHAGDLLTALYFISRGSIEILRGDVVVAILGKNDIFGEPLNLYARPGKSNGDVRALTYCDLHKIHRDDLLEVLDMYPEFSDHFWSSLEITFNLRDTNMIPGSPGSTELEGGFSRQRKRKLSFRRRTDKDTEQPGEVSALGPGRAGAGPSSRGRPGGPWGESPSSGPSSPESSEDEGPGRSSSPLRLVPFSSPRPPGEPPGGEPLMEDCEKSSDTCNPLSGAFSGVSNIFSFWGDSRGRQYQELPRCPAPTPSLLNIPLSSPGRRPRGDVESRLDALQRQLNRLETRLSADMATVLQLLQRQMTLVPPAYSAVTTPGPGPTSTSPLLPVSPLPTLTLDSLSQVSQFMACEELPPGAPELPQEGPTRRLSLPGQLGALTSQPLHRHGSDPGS
row,SMILES,"hERG current change (%, negative = inhibition) at 1uM [%]"
1,CCn1c(SCC(N)=O)nnc1-c1ccc(OC)c(OC)c1,19.4
2,COc1ccc(N2CCN(CC(O)COc3ccc(F)cc3)CC2)cc1.Cl (stereo not drawn),-47.8
3,CCCCN(C(=O)c1ccc(C)c(S(=O)(=O)N2CCOCC2)c1)c1c(N)n(CC(C)C)c(=O)[nH]c1=O,-57.9
4,Cc1ccc(Cn2c(SCC(=O)N(C)C3CCS(=O)(=O)C3)nc3ccccc3c2=O)cc1 (stereo not drawn),-41.9
5,CCOc1ccc(N=C2NC(=O)CS2)cc1,11.1
6,CC(C)C(NC(=O)c1ccccc1)c1nnc(SCC(=O)Nc2nccs2)n1C (stereo not drawn),15.7
7,CC(CCc1ccc(O)cc1)NCc1ccc(Br)cc1 (stereo not drawn),-66.8
8,Cc1ccc(SC[C@H](c2ccccc2)N2CCN(CCc3ccccc3)CCC2=O)cc1,-10.2
9,CCOCCCNc1nc(C(F)(F)F)nc2c1nnn2Cc1ccccc1Cl,15.9
10,O=C(CSc1nnc(-c2cccnc2)n1Cc1ccco1)NCc1ccc2c(c1)OCO2,-20.4
11,Br.CCOC(=O)c1c(CSC(=N)N)n(-c2ccc(C)cc2)c2cc(Br)c(OC(C)=O)cc12,-36.7
12,O=C(CN1CCCCC1)Nc1ccccc1Cl,13.9
13,C[C@](N)(CCP(=O)(O)O)C(=O)O.Cl,-5.32
14,Cc1cc(OCCN2CCOCC2)ccc1[N+](=O)[O-].O=C(O)C(=O)O,10.6
15,O=c1cc(CN2CCN(Cc3ccccc3)CC2)c2cc(O)ccc2o1,-39.4
16,CCN(CC)S(=O)(=O)c1ccc(Cl)c(NC(=O)CSc2nnc(-c3cccs3)o2)c1,5.51
17,CCN(CC)C(=O)C(=O)c1ccn(-c2c(C)csc2C(=O)OC)c1,7.53
18,CCCN1CCC(=O)N([C@H](COc2ccccc2)Cc2ccccc2)CC1,-52.4
19,CCN(CC)c1ccc(CN2CCC(C(=O)NCc3ccc(C)cc3)CC2)cc1.O=C(O)C(=O)O,-13.2
20,O=C(NCCCN1CCCC1)c1ccc(CS(=O)(=O)c2ccc(Cl)cc2)o1,18.1
21,COC(=O)CCNC(=O)Cc1c(C)n(C(=O)c2ccc(Cl)cc2)c2ccc(OC)cc12,8.1
22,COc1ccc(N2CCN(C(=O)CSc3ccccc3)CC2)cc1,12.7
23,Cc1ccc(NC(=O)c2cc(C)on2)cc1,6.42
24,CC(=O)N1CCN(c2ccnc3cc(Cl)ccc23)CC1,-23.2

row,SMILES,"hERG current change (%, negative = inhibition) at 1uM [%]"
1,CC(Oc1ccc(Cl)cc1Cl)C(=O)OCC(=O)c1c(N)n(C)c(=O)n(C)c1=O (stereo not drawn),-57.5
2,CCCCNC(=O)C1CCN(C/C(C)=C/c2ccccc2)CC1.O=C(O)C(=O)O,-33.9
3,Cc1ccc(C(=O)N/C(=C\c2cccs2)C(=O)N2CCOCC2)cc1C,1.26
4,CC(=O)N1CCN(CC(=O)Nc2ccccc2Sc2ccccc2)CC1,-29.8
5,CC(COc1ccccc1)N1CCC(CO)(Cc2ccccc2)CC1 (stereo not drawn),-13.3
6,CCOc1cc(C#N)ccc1OCC(=O)N1CCN(C(=O)c2cccs2)CC1,-16.1
7,O=C(OCC(=O)N1CCCC1)c1c2c(nc3ccccc13)CCCCC2,9.48
8,O=C(NCCO)/C(=C/c1ccc(Br)cc1)NC(=O)c1cccs1,-8.3
9,Cc1cccn2c(CN3CCCC(c4ccccc4)C3)c(C(=O)N3CCOCC3)nc12 (stereo not drawn),-53.3
10,CCn1c(SCC(=O)N2CCCCCC2)nc2ccccc2c1=O,2.02
11,CCOc1ccc(N(CC(=O)NC2CCCCC2)C(=O)CNC(=O)c2ccco2)cc1,-5.99
12,COc1ccc(CN2CCN(Cc3cc(=O)oc4cc(C)ccc34)CC2)c(OC)c1OC,-87.6
13,COc1ccc(-c2nc(CN3CCCC(C(=O)NC4CCCC4)C3)c(C)o2)cc1 (stereo not drawn),-53.5
14,CCOC(=O)CSc1nc2c(c(=O)[nH]c(=O)n2C)n1CCCc1ccccc1,1.75
15,Br.COc1cccc(C(=O)CN2C3=NCCCN3c3ccccc32)c1,-61.2
16,C=CCn1c(SCC(=O)Nc2ccc3c(c2)CCC3)nnc1-c1cccs1,-83.5
17,Clc1ccccc1C1=Nn2c(nnc2-c2ccco2)SC1,4.48
18,CCOCCCn1c(=N)c(S(=O)(=O)c2ccccc2)cc2c(=O)n3cc(C)ccc3nc21,11.3
19,CN(C)c1ccc(NC(=O)CN2CCC(C(=O)c3ccc(F)cc3)CC2)cc1,-4.93
20,Fc1cccc(CCN2CCNC[C@@H]2CC2CCCCC2)c1,1.12
21,Cc1ccc([C@H]2C(C#N)=C(N)Oc3cc(C)oc(=O)c32)o1,12.8
22,Cn1c(Cn2nnc3ccccc32)nnc1SCC(=O)Nc1nccs1,10.6
23,O=C(NCC1CCCN(Cc2ccc3nonc3c2)C1)c1ccc(F)cc1 (stereo not drawn),-13.9
24,O=c1cc(-c2ccccc2[N+](=O)[O-])oc2ccccc12,7.73
